Screening data as filed in PubChem.
697 NFkB inh: inhibitors of PMA/ionomycin-induced NF-kB reporter, 697 cells, primary screen, B-cell NF-kB inhibitor project, cell-based, luminescence, uHTS. 330,000 compounds, 0.33% hits. inhibition, % at 4 µM. 697 B-cell NF-kB luciferase reporter, 16 h. AID 435022, 2010; in the data active = inhibition above about 35%
Mdm2 MdmX PPI: inhibitors of human Mdm2-MdmX association, primary screen, cell-based, luminescence, split luciferase, SaOS-2, uHTS. inhibition, % at 8 µM. 330,000 compounds, 3% hits. SaOS-2 split-luciferase Mdm2/MdmX complementation. AID 485346, 2010;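 active = inhibition of at least 50% at 8 µM in the primary screen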
Beta apoptosis: inhibitors of cytokine-induced beta cell apoptosis, primary screen, luminescence; INS-1E cytokine-induced death, ATP luminescence, 48 h; percent of positive-control rescue, neutral wells zero; 300,000 compounds, 0.8% hits; protection from apoptosis, % (test concentration not listed);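 active = Every replicate reaches about 75%, or at least half do and their mean reaches it too, limit read from the data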;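 also: 0% = cytokine-treated negative control wells and 100% = positive control rescue; higher means more ATP so stronger rescue from cytokine killing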
NTR1 ag: agonists of human NTR1, primary screen, imaging, U2OS cells, beta-arrestin-GFP, high content; NTR1-U2OS beta-arrestin-GFP spot imaging, agonist mode; 330,000 compounds, 0.17% hits; activation, % at 20 µM;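 active = activation at or above 40% of the spot to cytoplasm intensity ratio, with at least 20 cells analyzed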;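 also: 0% = DMSO without peptide and 100% = 100 nM NTR1 peptide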
Target sequence (P30989 whole entry, looked up): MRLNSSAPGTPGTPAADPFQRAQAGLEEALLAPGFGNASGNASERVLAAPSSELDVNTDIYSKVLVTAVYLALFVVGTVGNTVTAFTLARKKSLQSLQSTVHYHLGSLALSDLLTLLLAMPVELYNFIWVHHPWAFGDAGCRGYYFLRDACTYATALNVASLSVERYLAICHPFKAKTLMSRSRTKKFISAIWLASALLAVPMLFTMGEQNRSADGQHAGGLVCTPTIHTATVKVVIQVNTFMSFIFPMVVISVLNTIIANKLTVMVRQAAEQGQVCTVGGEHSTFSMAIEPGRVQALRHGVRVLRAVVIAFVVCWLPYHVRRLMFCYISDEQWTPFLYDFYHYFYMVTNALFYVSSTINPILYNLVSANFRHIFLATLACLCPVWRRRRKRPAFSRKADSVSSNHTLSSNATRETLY
Jurkat NFkB inh: inhibitors of induced NF-kB luciferase reporter, primary screen, TCR NF-kB activation inhibitor project, cell-based, luminescence, uHTS; Jurkat, PMA/ionomycin-induced NF-kB luciferase reporter; inhibition, % at 4 µM; 330,000 compounds, 0.53% hits; AID 435003, 2010; in the data active = inhibition above about 50%
A1 inh: caspase 3/7 activation in MEF A1-2A-BIM cells, primary screen, A1 inhibitor project, cell-based, luminescence, HTS; 330,000 compounds, 0.066% hits; Caspase-Glo 3/7 luminescence, 3 h; percent of clofoctol response, vehicle zero; caspase activation, % (concentration not given with the values);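 active = over half of replicate activation scores above 10%, or exactly half above 10 with the replicate mean above 10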
Mdm2-MdmX conf: Mdm2-MdmX complex disruptors, retested hits, confirmation, luminescence, single concentration | shares compounds with Mdm2 MdmX PPI | Mdm2-MdmX binding, luminescent assay | inhibition, % at 8 µM | 10,000 compounds, 55% hits; in the data active = inhibition above about 40%
FLuc counter: full-length luciferase signal inhibition, confirmation, counter-screen for Mdm2/MdmX interaction inhibitor project, cell-based, single concentration, SaOS-2 | shares compounds with Mdm2 MdmX PPI | SaOS-2 full-length luciferase counterscreen, luminescence | inhibition, % at 8 µM | 6,200 compounds, 77% hits | AID 504607, 2011;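 active = mean inhibition at 8 µM reaching about 37%, which flags the compound as non-specific, limit read from the data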;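 also: p53-null SaOS-2 cells with luciferase driven by a doxycycline-inducible promoter; compound on cells about two nights before reading with doxycycline added after day one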
* marks the source's active call; other numbers are inactive results; · = not tested or not shown. Rows were chosen to be rich in hits. Some 3.8% of all compounds tested hit in one or more screens of this group.

SMILES | 697 NFkB inh | Mdm2 MdmX PPI | Beta apoptosis | NTR1 ag | Jurkat NFkB inh | A1 inh | Mdm2-MdmX conf | FLuc counter
Cc1cc(OCC(=O)N2CCN(c3ccccc3)CC2)c2c(C)cc(=O)oc2c1 | 2.2 | 76.0* | 4.2 | -0.2 | 16.7 | -0.7 | 6.8 | ·
O=S(=O)(NCc1ccccn1)C(F)(F)F | 15.6 | 4.1 | -3.1 | -1.5 | 17.4 | -0.2 | · | ·
COc1ccc(C(NC(C)=O)c2cc(Cl)c3cccnc3c2O)cc1OC (centres undefined) | -19.9 | 68.2* | 94.5* | -1.4 | 4.1 | 0.2 | 76.1* | 39.8*
O=C(/C(=C/c1ccc(Cl)cc1)c1nc2ccccc2[nH]1)c1ccccc1 | -86.9 | 100.3* | 104.4* | 18.4 | 0.3 | 0.6 | 99.2* | 50.6*
CCc1nn(CC(=O)NCCC2=CCCCC2)c(=O)c2cc3cc(F)ccc3n12 | 3.5 | 50.2* | -0.1 | -0.3 | -4.7 | -2.3 | 12.2 | ·
NC(=O)c1ccc(NC(=O)c2ccc(COc3ccccc3Br)cc2)cc1 | -5.6 | -6.0 | · | -0.7 | -0.5 | · | · | ·
COc1cc(SC)ccc1C(=O)NC(C)C | 4.0 | 4.1 | -5.7 | -2.0 | 4.1 | -0.2 | · | ·
c1ccc(Nc2nc(N3CCOCC3)nc(N3CCOCC3)n2)cc1 | 17.9 | 56.3* | 3.2 | 0.6 | -25.5 | 0.8 | 27.1 | ·
CC1CN(c2ccc([N+](=O)[O-])c(NCCOc3ccc(Cl)cc3)c2)CC(C)N1 (centres undefined) | 1.6 | 29.8 | -1.4 | 3.2 | 8.3 | 2.1 | · | ·
CC1(C)Cc2ccccc2C(/C(=N\Nc2cccc(Cl)c2)C(N)=O)=N1 | -16.7 | 19.9 | 3.8 | 6.2 | 8.3 | 0.6 | · | ·
COc1cccc(NC(=O)COC(=O)/C=C/c2c(C)nn(-c3ccccc3)c2C)c1 | -18.6 | -3.2 | -1.8 | 5.1 | 0.6 | 1.9 | · | ·
COc1cc(NC(=O)C2CC(c3c(F)cccc3Cl)=NO2)c(OC)cc1Cl (centres undefined) | 1.5 | 1.3 | · | 2.4 | -0.1 | -0.1 | · | ·
COc1ccccc1NC(=O)NCCN1CCN(c2cccc(Cl)c2)CC1 | 3.8 | 5.4 | 7.3 | -1.6 | -3.9 | -0.3 | · | ·
COc1ccc(-c2nc3ncccn3c2Nc2ccccc2)cc1 | -25.8 | -29.1 | -2.0 | -2.9 | -18.2 | -7.0 | · | ·
COc1ccc(CN2CCNC(=O)C2CC(=O)NCCN2CCCCC2=O)c(F)c1 (centres undefined) | 1.3 | 7.0 | -7.9 | 0.1 | -2.7 | -0.6 | · | ·
COc1ccc(N/N=C(/C)c2cnnc(-c3ccccc3)n2)cc1 | -74.1 | 78.8* | 8.2 | 1.4 | 22.8 | -0.7 | -2.5 | ·
Cc1ccc(C(NC(=O)NC(C)c2ccccc2)C(Cl)(Cl)Cl)cc1F (centres undefined) | 24.4 | 54.7* | 16.7 | 4.7 | 10.7 | -0.2 | 58.0* | 39.9*
COC(=O)c1cc(S(=O)(=O)N2CCN(C3CCCCC3)CC2)c[nH]1 | -1.2 | 37.1 | 5.4 | -0.7 | 20.5 | 0.8 | · | ·
C[C@@H](NC(=O)c1nc[nH]c1C(=O)N[C@H](C)c1ccccc1)c1ccccc1 | -7.9 | 18.3 | -8.5 | -0.7 | -4.2 | 0.5 | · | ·
Cc1ccc(SCC(=O)Nc2ccc(N3CCN(c4ccccc4)CC3)c(F)c2)cc1 | 13.1 | 11.9 | · | -0.4 | 8.6 | 0.6 | · | ·
Cc1ccc(SCCC(=O)N/N=C/c2ccccc2O)cc1 | -53.0 | 52.0* | 42.5 | 1.9 | 2.5 | -0.1 | 43.8* | 46.8*
COc1cc(NC(=O)CSc2nnc(-c3ccncc3)o2)cc(OC)c1OC | 8.8 | 25.6 | -5.3 | 0.9 | 10.4 | 0.2 | · | ·
Clc1ccc(-n2nnnc2-c2cnc3ccc(Cl)cc3c2-c2ccccc2)cc1 | -6.3 | 61.4* | 5.6 | 9.2 | 26.4 | 0.3 | 38.5 | ·
CC(=O)c1cccc(NC(=O)CSc2n[nH]c(=O)n2C2CC2)c1 | 12.5 | 12.1 | 2.5 | 1.5 | 16.4 | -0.9 | · | ·
COc1ccc2c(c1OC)C(=O)N1c3ccccc3C(=O)N(c3ccccc3F)C21 (centres undefined) | -3.7 | 66.3* | 0.8 | 0.9 | 45.3 | -0.2 | 59.6* | 75.9*
SMILES | 697 NFkB inh | Mdm2 MdmX PPI | Beta apoptosis | NTR1 ag | Jurkat NFkB inh | A1 inh | Mdm2-MdmX conf | FLuc counter
CC(C)C[C@H](NC(=O)c1nc[nH]c1C(=O)NC(c1ccccc1)c1ccccc1)C(=O)OC(C)(C)C | -7.0 | 89.3* | 36.2 | 21.6 | 6.7 | -1.4 | 2.1 | ·
O=C(CSc1nc2ccccc2s1)NCc1cc([N+](=O)[O-])ccc1O | 23.5 | 12.0 | 7.1 | 10.9 | 3.9 | -0.3 | · | ·
O=C(Nc1cccc(Cl)c1)Nc1cc(S(=O)(=O)N2CCCCC2)ccc1Cl | -36.8 | 89.2* | 51.4 | 4.9 | -16.6 | -0.4 | 90.8* | 51.4*
CCc1ccc(CNC(=O)c2ccc(OC3CCN(C(=O)COC)CC3)cc2)nc1 | -4.5 | 11.8 | 2.1 | -0.4 | 0.4 | -0.1 | · | ·
Cc1ccc(-c2cc(C(=O)N/N=C/c3ccc([N+](=O)[O-])o3)c3ccccc3n2)o1 | 16.7 | 18.8 | 36.9 | 0.3 | -7.4 | -11.7 | · | ·
Cc1cc(Sc2ncnc(N)c2[N+](=O)[O-])ncn1 | -10.5 | 93.1* | -40.8 | -0.8 | 4.5 | 3.8 | -0.8 | ·
CC1CCN(c2ccc(-c3cccs3)nn2)CC1 | -14.3 | 55.0* | 28.0 | 3.8 | 31.1 | -7.3 | 63.6* | 40.4*
CC(C)(C)c1cc(-c2nc(N)nc(N)n2)c(O)c(C(C)(C)C)c1 | 21.2 | 68.0* | 3.8 | 18.2 | 1.4 | 0.5 | 5.8 | ·
